# A selection: hits, their analogues and other compounds. The true share with any hit is near 12%.
# G9a inh = blocks human histone lysine methyltransferase G9a. Potency, µM (doses to about 102 µM), actives largely listed as inhibitors. Q96KQ7. actives 8.8% (n = 350,000). G9a H3K9 monomethylation, AlphaScreen, 2 h; further: nearly all actives have a fitted effect of over 75% in size
#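 Readings reflect AlphaScreen signal from monomethyl-H3K9 antibody detection. HMT at 20 nM; substrate b-H3K9 500 nM; cofactor SAM 20 uM; 2 h RT reaction; compounds tested as titrations in qHTS with 15 min preincubation.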
# JMJD2A Tudor inh = blocks the human JMJD2A Tudor domain | O75164 | AlphaScreen JMJD2A-Tudor / H3K4me3 peptide binding | Potency, µM (highest dose often 114 µM), usual class: inhibitors | actives 4.4% (n = 390,000); further: nearly all actives have a fitted effect of over 50% in size
# Sfp PPTase inh = inhibitors of Bacillus subtilis Sfp phosphopantetheinyl transferase | Biochemical Sfp PPTase activity, qHTS | actives 3.5% (n = 310,000) | Potency, µM, hits mostly inhibitors | Q9F4F7;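 further: the enzyme is Sfp with the accession as filed and its product quenches rhodamine fluorescence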
#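 Fluorescence-quenching assay: 15 nM Sfp-PPTase preincubated 15 min at room temperature with compound, then 5 uM rhodamine-CoA and 12.5 uM BHQ-2-labelled YbbR peptide added. Fluorescence (ex 525/em 598 nm) read at start and after 30 min; difference gives rate.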
# L3MBTL1 inh = inhibitors of human L3MBTL1. AlphaScreen L3MBTL1–H3K9me1 peptide binding. AID 485360. actives 0.66% (n = 230,000). Potency, µM (top dose mostly 57.1 µM), most hits filed as inhibitors. Q9Y468; further: nearly all actives have a fitted effect of over 60% in size
#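 Displacement of a biotinylated histone H3(1-15) peptide monomethylated at Lys9 (75 nM) from L3MBTL1 (50 nM) was measured by AlphaScreen after a 30 min room-temperature compound incubation; cefsulodin titration served as intraplate control.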
# BAZ2B block = blocks human BAZ2B. actives 4.4% (n = 360,000). AlphaScreen BAZ2B-H3K14Ac peptide displacement. Q9UIF8. Potency, µM (series often up to 114 µM), actives largely listed as inhibitors; further: nearly all actives have a fitted effect of over 60% in size
#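 Inhibition is scored as reduced AlphaScreen emission. The BAZ2B/b-H3(5-23)K14Ac complex (50 nM each) in PBS pH 7.4, 0.01% Tween-20 meets compound (up to 110 uM) for 30 min at RT before bead addition.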
# HP1b binding inh = HP1-beta chromodomain-methylated histone interaction inhibition. AlphaScreen HP1-beta / biotin-H3K9me3 peptide binding. AID 540317. actives 0.56% (n = 390,000). P83916. Potency, µM (doses to about 114 µM), most hits filed as inhibitors; further: nearly all actives have a fitted effect of over 70% in size
#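 Compound inhibition of the preformed complex between 50 nM HP1-beta and 50 nM biotinylated H3K9me3 peptide was read by AlphaScreen. Buffer was PBS pH 7.4 with 0.01% Tween-20. Incubations ran 30 min at room temperature, with 10 ug/mL donor/acceptor beads.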
# A number is an active result; 0 = inactive; ? = inconclusive; - = no result given; ! = a repeat was not active; [ ] = remark or other dose. The call rests on the fitted dose curve; in most records, active means well fitted curve in the direction sought with a large enough effect; inconclusive means small, poorly fitted or top-dose-only effect, or another doubt; inactive means no such curve, though single readings can be large; an effect the other way counts as inactive or inconclusive.
SMILES,G9a inh,JMJD2A Tudor inh,Sfp PPTase inh,L3MBTL1 inh,BAZ2B block,HP1b binding inh
Nc1nonc1C(=O)N/N=C/c1cc(Br)ccc1O,?,17.8µM,0,1.41µM,7.94µM,0
CCN(CC)CCOCCOc1cc(C)c(Cl)c(C)c1,0,0,0,-,0,0
COc1ccc(COC(=O)c2[nH]c3c(c2C)C(=O)CC(c2ccc(OC)c(OC)c2)C3)cc1 (stereo unspecified),0,0,-,-,0,0
NS(=O)(=O)c1ccc(NS(=O)(=O)c2ccc(C3CNC(=O)C3)cc2)cc1 (stereo unspecified),0,50µM,0,-,0,0
Nc1c(C(=O)NCc2ccco2)c2nc3ccccc3nc2n1CCc1ccccc1F,?,0,56µM,-,0,0
CCN(Cc1ccccc1)C(=O)Cn1cnc2c1c(=O)n(C)c(=O)n2C,0,0,0,0,0,0
O=S1(=O)N=C(Oc2ccc(Cl)cc2)c2ccccc21,-,100µM,-,-,-,-
CSC1=C(C#N)C(c2cccs2)CC(=O)N1C (stereo unspecified),?,-,0,0,0,-
COc1cc(/C=C/c2ccc3c([N+](=O)[O-])cccc3n2)ccc1OCC(=O)O,0[12.7 µM],?,0,-,?,0
CCN(CC)c1ccc(N)cc1S(=O)(=O)Nc1ccc(OC)cc1,?,0,0,0,?,?
COc1ccc(-n2cccc2/C=C/[N+](=O)[O-])cc1,40µM,45µM,?,0,35µM,45µM
O=C1c2ccccc2NC(c2ccc(OCc3ccccc3)c(OCc3ccccc3)c2)N1Cc1ccco1 (stereo unspecified),-,0,-,-,-,0
CN(C)/C=C1/C=C(c2ccccc2)OC1=O,35µM,0,40µM,-,0,0
C/C(O)=C\c1nc2ccccc2oc1=O,?,0[11.4 µM],?,0,0,0
COc1ccc(C(=O)NC(=S)NNC(=O)c2ccc(NC(=O)C(C)C)cc2)cc1,4.47µM,?,0,0,0,0
CCOc1cc(/C=C2\SC(=O)N(c3ccc(O)cc3)C2=O)ccc1O,0[12.7 µM],0,0,0,0,0
CN(C)CCCN(C(=O)c1ccc2c(c1)OCCO2)c1nc2ccccc2s1,0,0,-,-,0,0
COc1ccc(N2C(=O)CS/C2=C\[N+](=O)[O-])cc1,?,0,0,0,?,0
Cc1ccc2c(c1)-c1nc(-c3ccccc3)cc(-c3ccccc3)c1CO2,0,0,-,-,0,0
C=CCn1c(N)c(C(=O)NCc2cccnc2)sc1=S,?,0,0,-,0,0
CCOc1cccc(NC(=O)CSc2sc3c(O)cc(=O)[nH]c3c2C#N)c1,?,0,35.5µM,-,0,0
COCCNC(=O)CSc1nc(-c2cc(OC)c(OC)c(OC)c2)[nH]c1-c1ccc(Cl)cc1,0,?,-,-,?,0
O=C(Nc1ccc(-c2nc3ccccc3[nH]2)cc1)c1ccc2c(c1)OCO2,71µM,0,0,0,?,0
Cc1nnc(N2CCC(C(=O)NCCC(C)C)CC2)c2nn(-c3ccc(Cl)cc3)c(C)c12,0,0,-,-,0,0
CC(C)C[C@H](NC(=O)[C@H](CO)NC(=O)[C@H](C)NC(=O)[C@H](CCCN=C(N)N)NC(=O)[C@H](CCCN=C(N)N)NC(=O)[C@@H](N)CC(C)C)C(=O)NCC(=O)O,-,-,0,-,-,-
SMILES,G9a inh,JMJD2A Tudor inh,Sfp PPTase inh,L3MBTL1 inh,BAZ2B block,HP1b binding inh
O=C(O)c1ccc(Cl)c(S(=O)(=O)Nc2ccccc2Cc2ccccc2)c1,79.4µM,0,0,-,0,0
COc1ccc(Br)cc1/C=C/C(=O)NC(=S)Nc1ccc(Cl)c(C(=O)O)c1,31.6µM,0,0,-,?,0
CC(C)(C)NC(=O)NC(=O)CN1CCN(c2ccc(O)cc2)CC1,3.16µM,22.4µM,0,0,0,?
COc1ccc(C)cc1Nc1nc2c(S(=O)(=O)c3cc(C)ccc3C)nnn2c2ccsc12,0,0,-,-,0,0
COc1ccc(C(=O)Nc2nc(C)cc(C)n2)cc1[N+](=O)[O-],0,0,0,0,0,0
COc1ccc(NC(=O)N2CC[C@@]3(CCCNC3)C2)cc1,0[12.7 µM],-,?,-,-,-
CCOc1ncccc1C(=O)OCc1cc(=O)oc2c(C)c(C)ccc12,0,0,0,0,0,0
CCOc1ccc2nc(N3CCN(C(=O)c4ccco4)CC3)sc2c1,0,0,-,-,0,0
COc1ccc2c(c1)C=C(C(=O)OCc1cccnc1)CO2,0,35µM,0,-,0,0
O=C(CCl)N(Cc1ccccc1)c1ccccc1,0,0,0,0,0,0
Cc1ccc(S(=O)(=O)N(CC(=O)O)Cc2ccco2)cc1,31.6µM,89.1µM,0,-,56.2µM,0
COc1cc(C(=O)NNC(=S)NC(=O)/C=C/c2ccccc2)cc(OC)c1OC,32µM,0,0,0,0,0
Cc1cccc(N2CCN(C(=O)c3sc4nc5n(c(=O)c4c3C)CCC5)CC2C)c1 (stereo unspecified),?,0,-,-,0,0
O=C(NC(=S)Nc1ccc(F)c(Cl)c1)C1CC1,56.2µM,0,0,-,0,0
Cc1ccc(S(=O)(=O)c2nc(-c3ccco3)oc2SC(C)c2ccccc2)cc1 (stereo unspecified),?,0,-,-,0,0
Cc1ccc(-c2nn(-c3ccccc3)cc2C(=O)O)o1,4.47µM,-,0,2.82µM,?,-
Cn1c(=O)c2sccc2n2c(CCC(=O)N3CCN(c4ccc(F)cc4)CC3)nnc12,0,0,-,-,0,0
N#Cc1ccc(C(=O)NN2C(=O)NC3(CCCCC3)C2=O)cc1,56µM,0,-,0,0,0
CCOc1ccc(C(=O)Nc2nnc(S(=O)(=O)N(CC)c3ccccc3C)s2)cc1,0,0,-,-,0,0
COc1cc2ncnc(NCc3cccc(Cl)c3)c2cc1OC,39.8µM,0,0,0,0,0
O=C1CSC(c2ccccc2F)N1CCN1CCCCC1 (stereo unspecified),79.4µM,0,0,0,0,0
O=[N+]([O-])c1ccc(OCC(O)CN(CCO)CCO)cc1 (stereo unspecified),0,0,0,0,0,0
O=C(N/N=C/c1oc(O)c2ccccc12)c1ccccc1O,35.5µM,0,0,0,0,0
COc1ccc(S(=O)(=O)N2CCN(Cc3cccc(Cl)c3)CC2)cc1,0,0,0,-,0,0
Cc1cc(C)nc(/N=C2/NC(=O)CS2)n1,20µM,22.4µM,31.6µM,0,?,0
COc1ccc(N=Cc2c(O)ccc3ccccc23)cc1,0.79µM,0,?,0,0,0
CNc1ncnc2ccc(-c3cccc(OC)c3)cc12,0[0.501 µM],-,0,-,-,-
O=C(/C=C/c1cccc(Oc2ccccc2)c1)N1CCOCC1,0,0,0,-,0,0
CCc1ccc(-n2nc(CO)c(C(=O)NCCOC)n2)cc1,0,0,-,-,0,0
Cc1ccccc1NC(=O)Nc1nnc(N2CCCCCC2)s1,0,0,-,-,0,0
